According to PubChem BioAssay (EPA / NIEHS):
Inconclusive results are not listed. Activity calls are given as the source filed them. The calls were made as follows, unless noted: active = hit-call score of the fitted dose curve at least 0.9, where 1 is the maximum; inactive = score below 0.9.

Columns and labels:
[1] = test system: SERPINA7 (gene 6906); test: CCTE_GLTED_hTBG: CCTE's human Thyroxine-binding Globulin (TBG) Inhibition Assay, Great Lakes Toxicology and Ecology Division (GLTED) Lab (AID 2284343; active = hit-call score of the fitted dose curve at least 0.9, where 1 is the maximum;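 also: active chemicals lower fluorescence versus DMSO baseline by displacing probe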)
How it was run: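 Cell-free binding assay in which human TBG is incubated with test chemical for 2 hours and displacement of the fluorescent probe ANSA is read at 380 nm excitation/475 nm emission. Activity is fitted against DMSO as the negative control.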

[2] = CCTE_Mundy_HCI_iCellGluta_NOG_NeuriteCount: CCTE's Neurite Outgrowth Assay in iCellGluta cells for Neurite Count, Mundy Lab (AID 2284342; active = hit-call score of the fitted dose curve at least 0.9, where 1 is the maximum;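 also: chemical exposure about 48 hours starting 2 hours after plating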)
[3] = Tanguay_ZF_120hpf_MO24: Oregon State University Tanguay Lab 24 Hour Post-fertilization zebrafish Assay for Mortality (AID 2284389)
How it was run: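 Dechorionated wild-type zebrafish embryos, 1 per well, statically exposed from 6 hpf at 28C, 0.64% DMSO final. Mortality scored as binary present/absent at 24 hpf by brightfield microscopy, relative to DMSO.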

[4] = Tanguay_ZF_120hpf_DP24: Oregon State University Tanguay Lab 24 Hour Post-fertilization zebrafish Assay for Delayed Development (AID 2284390)
How it was run: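 Dechorionated 5D wild-type zebrafish embryos exposed statically from 6 hpf, one per well, 0.64% DMSO final, 28 C, sealed and dark. Developmental progression scored at 24 hpf by brightfield as binary present/absent; dead embryos excluded.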

[5] = Tanguay_ZF_120hpf_CRAN: Oregon State University Tanguay Lab 120 Hour Post-fertilization zebrafish Assay for Craniofacial Malformation (AID 2284397)
How it was run: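 Dechorionated Tropical 5D wild-type zebrafish embryos, one per well, were statically exposed from 6 to 120 hpf at 28C in 0.64% DMSO, with 5uM trimethyltin chloride as positive control. Craniofacial malformation was scored present/absent by brightfield microscopy, relative to DMSO.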

[6] = Tanguay_ZF_120hpf_AXIS: Oregon State University Tanguay Lab 120 Hour Post-fertilization zebrafish Assay for Axial Malformation (AID 2284398)
How it was run: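 Dechorionated 5D wild-type zebrafish embryos exposed statically, one per well, from 6 to 120 hpf at 28C, 0.64% DMSO. Axial malformation scored as present/absent by brightfield microscopy at 120 hpf; dead embryos not scored.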

[7] = Tanguay_ZF_120hpf_MORT: Oregon State University Tanguay Lab 120 Hour Post-fertilization zebrafish Assay for Mortality (AID 2284399)
How it was run: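 Dechorionated wild-type Tropical 5D zebrafish embryos, one per well from 6 hpf, static exposure to 120 hpf at 28C in sealed dark plates, 0.64% DMSO final. Mortality scored as binary by brightfield at 24 and 120 hpf.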

[8] = Tanguay_ZF_120hpf_EDEM: Oregon State University Tanguay Lab 120 Hour Post-fertilization zebrafish Assay for Edema Malformation (AID 2284400)
How it was run: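 Dechorionated Tropical 5D wild-type embryos, one per well, statically exposed from 6 to 120 hpf at 28C in 0.64% DMSO. Edema scored present/absent by brightfield microscopy at 120 hpf; dead embryos not scored; fit versus DMSO.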

[9] = Tanguay_ZF_120hpf_BRN: Oregon State University Tanguay Lab 120 Hour Post-fertilization zebrafish Assay for Brain Region Malformation (AID 2284402)
How it was run: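 Dechorionated wild-type Tropical 5D zebrafish embryos exposed statically from 6 to 120 hpf at 28C, one per well, 0.64% DMSO final. Brain malformation scored at 120 hpf by brightfield as present/absent; dead embryos not scored.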

[10] = Tanguay_ZF_120hpf_TCHR: Oregon State University Tanguay Lab 120 Hour Post-fertilization zebrafish Assay for Touch Responsive (AID 2284403)
How it was run: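 Dechorionated Tropical 5D wild-type zebrafish embryos, one per well from 6 hpf, were statically exposed to 120 hpf at 28 °C (0.64% DMSO). Touch response was scored present/absent at 120 hpf and not scored in dead larvae.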

[11] = Tanguay_ZF_120hpf_ANY: Oregon State University Tanguay Lab 120 Hour Post-fertilization zebrafish Assay for Any Mortality and Malformation (AID 2284404)
How it was run: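 Dechorionated Tropical 5D wild-type embryos, one per well from 6 hpf, static exposure in sealed, dark plates at 28C until 120 hpf, 0.64% DMSO final. Brightfield scoring of mortality and malformations as binary presence/absence, pooling 13 morphology endpoints.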

[12] = test system: SRY-box transcription factor 17 (SOX17) Protein Expression, Deisenroth Lab, SOX17 (gene 64321); test: CCTE_Deisenroth_DEVTOX-GLR_legacy_Sox17: (Legacy) CCTE's DevTox GLR-Endo Assay Evaluation of SRY-box transcription factor 17 (SOX17) Protein Expression, Deisenroth Lab (AID 2284341); conditions: actives raise or lower the signal
How it was run: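 Percent SOX17-positive cells, scored by high-content imaging as mean intensity exceeding pluripotent-control median by 5x BMAD, divided by cell count. Human RUES2-GLR endoderm differentiation, 48 h, two exposures 24 h apart, 1 nM–200 uM; DMSO-referenced bidirectional fitting.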

[13] = test system: SRY-box transcription factor 2 (SOX2) Protein Expression, Deisenroth Lab, SOX2 (gene 6657); test: CCTE_Deisenroth_DEVTOX-GLR_legacy_Sox2: (Legacy) CCTE's DevTox GLR-Endo Assay Evaluation of SRY-box transcription factor 2 (SOX2) Protein Expression, Deisenroth Lab (AID 2284346)
How it was run: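 RUES2-GLR human pluripotent cells were differentiated for 48 h with two chemical doses 24 h apart, over 1 nM-200 uM. Sox2+ cells were those above 5x BMAD of the endoderm-control median; percent Sox2+ minus the 0.2% DMSO median was used, from n=4 replicates.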

Measured: AC50

NC(=O)N1C(=O)C(C(=O)c2cc(Cl)cs2)c2cc(F)c(Cl)cc21 (stereo unspecified)
active: [1] 7.27 µM

OCCC(F)(F)C(F)(F)C(F)(F)C(F)(F)C(F)(F)C(F)(F)C(F)(F)C(F)(F)F
inactive: [2] | [3] | [4] | [5] | [6] | [7] | [8] | [9] | [10] | [11]

C[C@@H]1C[C@H]2[C@@H]3CCC4=CC(=O)C=C[C@]4(C)[C@@]3(F)[C@@H](O)C[C@]2(C)[C@@]1(O)C(=O)COP(=O)(O)O
inactive: [12] | [13]

CC1=C(/C=C/C(C)=C/C=C/C(C)=C/C(=O)O)C(C)(C)CCC1
active: [12] 109 nM | [13] 82.8 µM

O=C(O)c1ccccc1C(c1ccc(O)cc1)c1ccc(O)cc1
active: [1] 49.9 µM
